Legend:
Assay in all cases: log2 ratio of Biotin-Ahx-Ub-VS probe labelling (fragment/DMSO); higher = less target engagement (more negative = stronger competition), active = hit call of the paper (q ≤ 0.05, log2 ratio ≤ -1)
Details in all cases: compound concentration: 200 uM; treatment time: 3 h
[1] = molecular target: USP34 (UniProt Q70CQ2)
Method in brief: (§1)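 Average log2 ratios of fragment over vehicle were obtained by unpaired t-test from global-median-normalised Spectronaut label-free quantities. Proteins with ≥2 unique peptides were included. HEK293T lysate (495 µg per sample) was treated in triplicate with fragment at 200 µM or vehicle for 3 h, then with Biotin-Ahx-Ub-VS at 0.5 µM final for 1 h, and labelled DUBs were NeutrAvidin-enriched and run by diaPASEF LC-MS/MS.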

[2] = molecular target: T1, USP36 (UniProt Q9P275)
T1 sequence (whole entry): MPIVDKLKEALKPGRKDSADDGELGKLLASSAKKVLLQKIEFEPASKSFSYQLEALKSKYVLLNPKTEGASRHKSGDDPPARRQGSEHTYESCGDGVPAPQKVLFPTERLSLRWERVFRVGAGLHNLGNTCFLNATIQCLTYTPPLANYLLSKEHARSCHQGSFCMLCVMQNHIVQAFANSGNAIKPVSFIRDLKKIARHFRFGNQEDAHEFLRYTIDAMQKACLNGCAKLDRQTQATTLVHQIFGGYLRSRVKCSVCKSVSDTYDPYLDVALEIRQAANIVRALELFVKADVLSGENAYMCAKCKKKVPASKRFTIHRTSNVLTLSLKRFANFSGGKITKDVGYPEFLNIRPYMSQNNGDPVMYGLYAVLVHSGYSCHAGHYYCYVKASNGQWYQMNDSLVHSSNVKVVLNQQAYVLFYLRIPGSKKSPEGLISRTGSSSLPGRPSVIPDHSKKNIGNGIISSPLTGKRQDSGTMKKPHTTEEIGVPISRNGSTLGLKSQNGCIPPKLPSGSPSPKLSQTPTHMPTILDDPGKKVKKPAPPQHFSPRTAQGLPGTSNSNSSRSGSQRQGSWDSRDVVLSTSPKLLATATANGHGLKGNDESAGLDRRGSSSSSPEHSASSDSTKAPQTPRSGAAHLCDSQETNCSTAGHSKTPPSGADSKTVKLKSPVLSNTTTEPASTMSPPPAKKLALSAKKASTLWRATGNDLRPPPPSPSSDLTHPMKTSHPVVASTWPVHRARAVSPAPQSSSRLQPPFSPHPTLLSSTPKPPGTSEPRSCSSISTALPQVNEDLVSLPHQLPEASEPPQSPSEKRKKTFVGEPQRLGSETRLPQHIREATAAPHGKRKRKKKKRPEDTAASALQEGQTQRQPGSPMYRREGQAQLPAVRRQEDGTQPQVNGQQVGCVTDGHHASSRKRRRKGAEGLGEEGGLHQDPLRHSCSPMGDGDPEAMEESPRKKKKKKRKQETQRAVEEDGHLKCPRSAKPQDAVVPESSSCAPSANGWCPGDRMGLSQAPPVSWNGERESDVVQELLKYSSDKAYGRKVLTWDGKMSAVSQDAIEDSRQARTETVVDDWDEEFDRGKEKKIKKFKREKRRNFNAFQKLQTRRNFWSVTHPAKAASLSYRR
Method in brief: as §1

[3] = molecular target: T2, USP38 (UniProt Q8NB14)
T2 sequence (whole entry): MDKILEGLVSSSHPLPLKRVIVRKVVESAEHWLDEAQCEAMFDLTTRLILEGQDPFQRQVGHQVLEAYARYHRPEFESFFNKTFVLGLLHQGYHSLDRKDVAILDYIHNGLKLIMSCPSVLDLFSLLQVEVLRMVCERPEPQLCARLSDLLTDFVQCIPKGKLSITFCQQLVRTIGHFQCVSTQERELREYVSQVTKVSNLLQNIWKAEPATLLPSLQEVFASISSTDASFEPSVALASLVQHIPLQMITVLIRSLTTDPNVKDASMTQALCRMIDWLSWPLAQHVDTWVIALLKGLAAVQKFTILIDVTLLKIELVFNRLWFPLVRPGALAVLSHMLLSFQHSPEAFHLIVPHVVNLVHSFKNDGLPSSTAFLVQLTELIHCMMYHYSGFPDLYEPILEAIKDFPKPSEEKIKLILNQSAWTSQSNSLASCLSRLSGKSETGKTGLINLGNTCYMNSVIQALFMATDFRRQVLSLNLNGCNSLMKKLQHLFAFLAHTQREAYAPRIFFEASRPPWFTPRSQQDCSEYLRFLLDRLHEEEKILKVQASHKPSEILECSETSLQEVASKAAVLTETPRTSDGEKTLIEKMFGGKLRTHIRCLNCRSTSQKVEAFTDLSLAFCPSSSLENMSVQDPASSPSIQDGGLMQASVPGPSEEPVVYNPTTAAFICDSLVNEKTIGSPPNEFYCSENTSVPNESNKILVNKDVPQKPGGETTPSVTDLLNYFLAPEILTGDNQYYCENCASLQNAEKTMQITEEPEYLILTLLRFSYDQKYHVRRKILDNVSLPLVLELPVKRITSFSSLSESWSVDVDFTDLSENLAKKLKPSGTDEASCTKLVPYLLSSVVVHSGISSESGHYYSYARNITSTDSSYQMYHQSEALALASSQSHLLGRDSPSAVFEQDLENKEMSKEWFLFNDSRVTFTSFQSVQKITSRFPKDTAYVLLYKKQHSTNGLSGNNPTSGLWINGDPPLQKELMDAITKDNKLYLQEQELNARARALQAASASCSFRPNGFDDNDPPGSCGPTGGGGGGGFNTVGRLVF
Method in brief: as §1

[4] = molecular target: T3, USP39 (UniProt Q53GS9)
T3 sequence (whole entry): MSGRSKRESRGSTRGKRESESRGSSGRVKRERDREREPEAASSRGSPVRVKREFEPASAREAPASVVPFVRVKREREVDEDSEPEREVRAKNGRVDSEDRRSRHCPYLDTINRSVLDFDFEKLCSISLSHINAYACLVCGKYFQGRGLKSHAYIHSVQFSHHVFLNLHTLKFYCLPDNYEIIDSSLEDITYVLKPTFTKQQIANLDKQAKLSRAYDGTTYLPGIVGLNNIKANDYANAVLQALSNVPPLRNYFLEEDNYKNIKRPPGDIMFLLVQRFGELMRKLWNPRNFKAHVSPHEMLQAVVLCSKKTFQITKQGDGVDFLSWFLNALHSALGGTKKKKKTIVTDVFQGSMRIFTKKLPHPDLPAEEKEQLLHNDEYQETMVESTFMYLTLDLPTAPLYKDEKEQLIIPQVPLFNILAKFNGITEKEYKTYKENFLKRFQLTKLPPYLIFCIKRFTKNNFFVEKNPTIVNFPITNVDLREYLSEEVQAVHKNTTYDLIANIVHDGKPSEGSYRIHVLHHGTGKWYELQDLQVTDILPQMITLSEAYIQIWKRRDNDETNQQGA
Method in brief: as §1

[5] = molecular target: T4, USP4 (UniProt Q13107)
T4 sequence (whole entry): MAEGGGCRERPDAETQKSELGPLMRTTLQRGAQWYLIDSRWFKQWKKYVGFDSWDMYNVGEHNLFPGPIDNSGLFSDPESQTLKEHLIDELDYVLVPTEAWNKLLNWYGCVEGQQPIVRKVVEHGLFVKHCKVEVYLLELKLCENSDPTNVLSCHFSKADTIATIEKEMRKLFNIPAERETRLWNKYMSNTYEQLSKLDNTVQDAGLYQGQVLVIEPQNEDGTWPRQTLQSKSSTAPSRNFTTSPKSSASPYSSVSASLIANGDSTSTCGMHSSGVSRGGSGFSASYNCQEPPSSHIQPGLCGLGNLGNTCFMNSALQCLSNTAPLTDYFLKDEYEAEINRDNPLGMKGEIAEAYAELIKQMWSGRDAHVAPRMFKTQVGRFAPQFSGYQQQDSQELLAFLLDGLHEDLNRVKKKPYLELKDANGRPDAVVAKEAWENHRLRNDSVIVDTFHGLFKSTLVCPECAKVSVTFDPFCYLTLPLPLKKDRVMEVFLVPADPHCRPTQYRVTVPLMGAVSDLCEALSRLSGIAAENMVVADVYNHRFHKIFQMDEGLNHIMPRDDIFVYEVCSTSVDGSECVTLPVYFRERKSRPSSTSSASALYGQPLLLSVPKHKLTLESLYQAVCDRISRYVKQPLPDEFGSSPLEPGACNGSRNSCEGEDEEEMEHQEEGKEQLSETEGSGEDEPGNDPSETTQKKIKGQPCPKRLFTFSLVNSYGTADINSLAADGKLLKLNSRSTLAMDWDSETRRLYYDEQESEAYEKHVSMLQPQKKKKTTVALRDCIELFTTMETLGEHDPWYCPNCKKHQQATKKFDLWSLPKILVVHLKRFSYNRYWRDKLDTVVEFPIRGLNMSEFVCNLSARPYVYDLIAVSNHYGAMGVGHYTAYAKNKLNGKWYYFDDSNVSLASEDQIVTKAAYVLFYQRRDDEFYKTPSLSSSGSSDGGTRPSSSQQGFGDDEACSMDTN
Method in brief: as §1

Measured: log2 ratio of Biotin-Ahx-Ub-VS probe labelling

USP34, sequence (Q70CQ2 whole entry, the tested form may be a part): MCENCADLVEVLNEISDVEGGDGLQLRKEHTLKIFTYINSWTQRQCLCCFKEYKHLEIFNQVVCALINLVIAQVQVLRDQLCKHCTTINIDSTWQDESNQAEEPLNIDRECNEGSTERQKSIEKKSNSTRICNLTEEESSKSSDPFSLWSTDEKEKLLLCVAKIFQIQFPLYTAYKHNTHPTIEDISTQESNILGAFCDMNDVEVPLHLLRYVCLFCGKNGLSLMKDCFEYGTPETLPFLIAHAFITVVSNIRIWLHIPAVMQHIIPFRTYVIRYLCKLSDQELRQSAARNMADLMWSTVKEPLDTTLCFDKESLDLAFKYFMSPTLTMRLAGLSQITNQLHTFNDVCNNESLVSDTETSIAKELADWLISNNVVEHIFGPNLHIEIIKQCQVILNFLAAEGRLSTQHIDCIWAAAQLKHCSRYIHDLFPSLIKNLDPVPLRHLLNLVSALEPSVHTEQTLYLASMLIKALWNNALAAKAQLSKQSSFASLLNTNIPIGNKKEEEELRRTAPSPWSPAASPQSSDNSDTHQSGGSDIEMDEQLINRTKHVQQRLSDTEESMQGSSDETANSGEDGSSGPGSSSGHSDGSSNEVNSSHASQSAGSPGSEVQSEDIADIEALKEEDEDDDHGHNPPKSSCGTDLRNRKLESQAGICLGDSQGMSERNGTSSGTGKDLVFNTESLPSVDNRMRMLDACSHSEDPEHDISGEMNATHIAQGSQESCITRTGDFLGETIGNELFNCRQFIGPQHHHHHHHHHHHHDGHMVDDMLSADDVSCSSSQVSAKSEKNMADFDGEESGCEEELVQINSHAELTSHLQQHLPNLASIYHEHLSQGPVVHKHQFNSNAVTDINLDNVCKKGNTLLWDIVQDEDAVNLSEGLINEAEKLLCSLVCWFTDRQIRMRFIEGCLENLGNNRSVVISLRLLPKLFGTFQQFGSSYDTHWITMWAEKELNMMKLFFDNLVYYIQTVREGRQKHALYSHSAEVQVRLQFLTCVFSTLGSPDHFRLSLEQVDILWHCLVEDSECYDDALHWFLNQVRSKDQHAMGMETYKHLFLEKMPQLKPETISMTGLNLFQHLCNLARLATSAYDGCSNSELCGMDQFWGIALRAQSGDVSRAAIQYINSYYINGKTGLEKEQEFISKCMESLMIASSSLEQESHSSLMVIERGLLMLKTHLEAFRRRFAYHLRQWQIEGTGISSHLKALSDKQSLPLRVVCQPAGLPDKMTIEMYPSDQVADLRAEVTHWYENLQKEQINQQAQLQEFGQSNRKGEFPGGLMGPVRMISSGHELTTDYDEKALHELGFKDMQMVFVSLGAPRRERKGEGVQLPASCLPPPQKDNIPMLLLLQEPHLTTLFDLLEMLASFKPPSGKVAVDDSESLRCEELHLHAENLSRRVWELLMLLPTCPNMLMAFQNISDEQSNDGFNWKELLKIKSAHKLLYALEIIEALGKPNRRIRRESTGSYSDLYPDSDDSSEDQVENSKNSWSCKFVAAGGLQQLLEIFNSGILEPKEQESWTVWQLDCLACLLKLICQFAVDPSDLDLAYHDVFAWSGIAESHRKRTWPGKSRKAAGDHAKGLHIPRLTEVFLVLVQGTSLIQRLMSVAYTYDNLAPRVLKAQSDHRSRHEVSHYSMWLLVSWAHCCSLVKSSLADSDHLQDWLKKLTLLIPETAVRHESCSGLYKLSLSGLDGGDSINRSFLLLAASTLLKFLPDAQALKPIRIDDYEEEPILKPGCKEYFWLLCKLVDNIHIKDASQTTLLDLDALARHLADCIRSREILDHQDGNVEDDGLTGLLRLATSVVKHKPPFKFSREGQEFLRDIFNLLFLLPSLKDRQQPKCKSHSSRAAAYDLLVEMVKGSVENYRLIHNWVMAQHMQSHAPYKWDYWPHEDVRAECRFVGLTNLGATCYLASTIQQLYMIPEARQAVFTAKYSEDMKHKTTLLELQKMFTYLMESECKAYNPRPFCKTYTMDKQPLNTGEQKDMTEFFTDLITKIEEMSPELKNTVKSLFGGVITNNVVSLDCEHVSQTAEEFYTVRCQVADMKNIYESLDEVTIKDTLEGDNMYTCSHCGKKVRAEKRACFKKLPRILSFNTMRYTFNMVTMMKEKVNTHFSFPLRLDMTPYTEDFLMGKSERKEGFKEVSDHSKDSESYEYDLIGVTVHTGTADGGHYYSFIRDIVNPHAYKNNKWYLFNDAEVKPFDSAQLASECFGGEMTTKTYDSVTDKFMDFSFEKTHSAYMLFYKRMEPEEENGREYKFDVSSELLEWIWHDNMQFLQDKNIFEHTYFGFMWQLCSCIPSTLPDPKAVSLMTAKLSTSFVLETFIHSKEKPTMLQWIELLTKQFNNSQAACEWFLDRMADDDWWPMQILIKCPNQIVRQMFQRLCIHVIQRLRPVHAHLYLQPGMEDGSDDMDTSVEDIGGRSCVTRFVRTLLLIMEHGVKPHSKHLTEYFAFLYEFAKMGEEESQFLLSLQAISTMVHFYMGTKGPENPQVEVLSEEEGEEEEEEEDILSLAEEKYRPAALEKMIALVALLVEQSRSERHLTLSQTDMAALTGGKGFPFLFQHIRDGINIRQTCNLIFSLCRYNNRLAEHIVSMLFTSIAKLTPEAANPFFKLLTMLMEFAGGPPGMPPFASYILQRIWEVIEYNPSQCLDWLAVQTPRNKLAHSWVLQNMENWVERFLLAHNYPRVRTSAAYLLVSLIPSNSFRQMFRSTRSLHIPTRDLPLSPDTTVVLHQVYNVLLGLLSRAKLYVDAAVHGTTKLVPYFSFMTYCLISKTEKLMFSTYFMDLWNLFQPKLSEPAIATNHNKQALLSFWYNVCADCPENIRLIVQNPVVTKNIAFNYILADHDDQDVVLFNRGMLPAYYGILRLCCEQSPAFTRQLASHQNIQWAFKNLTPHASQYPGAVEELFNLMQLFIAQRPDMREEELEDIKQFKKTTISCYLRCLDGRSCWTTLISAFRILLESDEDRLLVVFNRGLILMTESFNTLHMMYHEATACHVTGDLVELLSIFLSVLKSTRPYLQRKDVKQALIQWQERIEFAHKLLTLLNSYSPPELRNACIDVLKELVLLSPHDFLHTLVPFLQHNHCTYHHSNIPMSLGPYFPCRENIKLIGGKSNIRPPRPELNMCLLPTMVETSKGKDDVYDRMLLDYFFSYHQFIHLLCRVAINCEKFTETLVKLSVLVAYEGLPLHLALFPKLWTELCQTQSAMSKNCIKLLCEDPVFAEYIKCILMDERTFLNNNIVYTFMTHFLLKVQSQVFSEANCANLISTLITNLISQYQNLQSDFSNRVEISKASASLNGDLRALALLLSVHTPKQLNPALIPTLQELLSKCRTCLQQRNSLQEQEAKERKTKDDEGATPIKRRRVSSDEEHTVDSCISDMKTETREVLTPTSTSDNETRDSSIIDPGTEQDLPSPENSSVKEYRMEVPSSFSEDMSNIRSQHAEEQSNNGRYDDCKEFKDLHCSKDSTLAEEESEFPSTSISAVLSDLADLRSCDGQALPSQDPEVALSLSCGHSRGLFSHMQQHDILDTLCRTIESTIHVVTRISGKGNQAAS

COc1ccc(C2CCCN2C(=O)CCl)c(OC)c1 (stereo not given)
inactive: [1] -0.0529 | [2] -0.129 | [3] -0.231 | [4] 0.128 | [5] -0.347

From the supplement of paper PMC11732987, “Enantioselective OTUD7B fragment discovery through chemoproteomics screening and high-throughput optimisation” (Communications Chemistry, 2025)
